Measurements from PubChem BioAssay.
Calls of active or inactive are those of the source. No rule for the calls is given here.

target: Protein kinase 7 (PK7), Plasmodium falciparum 3D7 (PF3D7_0213400) (UniProt Q7YTF7); assay: inhibition of Plasmodium PK7 catalytic activity – biochemical, TCAMS antimalarial set, Kinase-Glo luminescence (AID 1159587); conditions: recombinant PfPK7, Kinase-Glo ATP depletion luminescence
Sequence (Q7YTF7 1-343): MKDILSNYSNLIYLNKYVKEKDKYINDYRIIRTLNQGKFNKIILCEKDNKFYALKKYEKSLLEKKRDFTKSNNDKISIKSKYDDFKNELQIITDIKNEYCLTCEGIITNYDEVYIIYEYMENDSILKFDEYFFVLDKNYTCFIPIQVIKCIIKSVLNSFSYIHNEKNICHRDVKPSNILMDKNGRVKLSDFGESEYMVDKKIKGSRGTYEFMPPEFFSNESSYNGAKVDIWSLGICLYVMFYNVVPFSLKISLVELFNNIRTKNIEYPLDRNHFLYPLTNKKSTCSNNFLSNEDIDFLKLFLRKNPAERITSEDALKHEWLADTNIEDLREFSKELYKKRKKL

outcome, inactive:
Cc1ccccc1N1CCN(c2ccc(C(=O)NC(C)C)cn2)CC1
COc1ccc2nccc([C@@H](O)CN3CCC(NC(=O)c4ccc(C5(C(F)(F)F)N=N5)cc4)CC3)c2c1
Cc1ccccc1C1CCN(C2CCC(NC(=O)/C=C/c3ccc(Cl)cc3)CC2)CC1 (stereo not given)
Cc1cccc2[nH]c(-c3ccc(-c4ccc(CN5CCCC(O)C5)cc4)s3)nc12 (stereo not given)
COc1cc(NC(=O)/C=C/c2cc(F)cc(F)c2F)cc(OCCN2CCC3(CC2)OCCO3)c1
Cc1ccccc1Cc1cccc(/N=C(\N)Nc2ccc(Cl)cc2)n1
CCCCCC(C)NC[C@@H](O)[C@H](Cc1ccccc1)NC(=O)c1cc(NCC)cc(N2CCCCS2(=O)=O)c1 (stereo not given in full)
O=[N+]([O-])c1ccc(C=NNc2nc(Nc3ccccc3)nc(Nc3ccccc3)n2)o1
CCNc1cc(C(=O)N[C@@H](Cc2cccc(Cl)c2)[C@H](O)CNC(C)CCCC(C)C)cc(N2CCCCS2(=O)=O)c1 (stereo not given in full)
CN(C)Cc1ccc(-c2ccc3ccnc(N)c3c2)cc1
O=C(Nc1ccc(N2CCNCC2)cc1)c1ccn2ncc(-c3cccc(Cl)c3)c2n1
COc1ccc(-c2ccc(NC(=O)c3cccc(Cl)c3)cc2)cc1CN1CCCN(C)CC1
CCC(C)c1ccc(-n2c(Nc3ccccc3)nc3cc(S(N)(=O)=O)ccc32)cc1 (stereo not given)
Cc1c(C(=O)Nc2cc(Sc3ccc(F)cc3)cc([N+](=O)[O-])c2)sc2ncn(Cc3cccc(F)c3)c(=O)c12
COc1ccc(N2CCN(CCCCNC(=O)c3ccc(NC(=O)c4ccc(Cl)cc4)cc3)CC2)c(C)c1
